Test results taken from the supplement of paper PMC8371130.
Counter-ions that a name gives are not always drawn.

Tested on: HL-1
Assay: relative cell viability (CellTiter-Glo) vs DMSO control (% of DMSO control); higher = more viable cells
Method in brief: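 In 384-well plates, 1000 HL-1 mouse atrial cardiomyocytes per well were plated with compounds at 40, 200, 1000 or 5000 nM in 0.01% DMSO. Hypoxia at 1% O2 for 48 h began one day later and was followed by 24 h of reoxygenation, with parallel plates held in normoxia. CellTiter-Glo luminescence gave cell viability relative to vehicle-treated control cells.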

[1] = oxygen condition: hypoxia 48 h (1% O2) + reoxygenation 24 h, 40 nM
[2] = oxygen condition: hypoxia 48 h (1% O2) + reoxygenation 24 h, 200 nM
[3] = oxygen condition: hypoxia 48 h (1% O2) + reoxygenation 24 h, 1000 nM
[4] = oxygen condition: hypoxia 48 h (1% O2) + reoxygenation 24 h, 5000 nM
[5] = oxygen condition: normoxia 72 h, 40 nM
[6] = oxygen condition: normoxia 72 h, 200 nM
[7] = oxygen condition: normoxia 72 h, 1000 nM
[8] = oxygen condition: normoxia 72 h, 5000 nM

| SMILES | relative cell viability [1] | relative cell viability [2] | relative cell viability [3] | relative cell viability [4] | relative cell viability [5] | relative cell viability [6] | relative cell viability [7] | relative cell viability [8] |
| --- | --- | --- | --- | --- | --- | --- | --- | --- |
| CN(C)CCCN1c2ccccc2Sc2ccc(Cl)cc21 [Chlorpromazine] | 104 | 103 | 106 | 107 | 97.1 | 100 | 106 | 117 |
| O=c1[nH]cc(F)c(=O)[nH]1 [Adrucil] | 110 | 94.1 | 52.9 | 18.6 | 96.6 | 81.2 | 42.9 | 15.4 |
| COc1ccc2[nH]cc(CCNC(C)=O)c2c1 [Melatonin] | 113 | 105 | 113 | 114 | 108 | 114 | 109 | 119 |
| CC[C@H]1OC(=O)[C@H](C)[C@@H](O[C@H]2C[C@@](C)(OC)[C@@H](O)[C@H](C)O2)[C@H](C)[C@@H](O[C@@H]2O[C@H](C)C[C@H](N(C)C)[C@H]2O)[C@](C)(OC)C[C@@H](C)C(=O)[C@H](C)[C@@H](O)[C@]1(C)O [Clarithromycin] | 101 | 101 | 105 | 105 | 100 | 100 | 107 | 108 |
| CN(C)CCN(Cc1ccccc1)c1ccccn1 [Tripelennamine HCl] | 97.8 | 87.6 | 88 | 103 | 93 | 91.8 | 94.1 | 105 |
| CO[C@H]1O[C@@H]2O[C@@]3(C)CC[C@H]4[C@H](C)CC[C@@H]([C@H]1C)[C@@]24OO3 [Artemether] | 104 | 103 | 100 | 60.3 | 103 | 102 | 98.3 | 93.2 |
| OCCOCCN1CCN(C(c2ccccc2)c2ccc(Cl)cc2)CC1 (stereo not drawn) [Hydroxyzine 2HCl] | 104 | 107 | 109 | 114 | 102 | 107 | 105 | 109 |
| CCN(CC)CCNC(=O)c1c(C)[nH]c(/C=C2\C(=O)Nc3ccc(F)cc32)c1C [Sunitinib Malate] | 106 | 109 | 107 | 115 | 105 | 119 | 114 | 111 |
| CCC[C@@H]1C[C@@H](C(=O)N[C@@H]([C@H]2O[C@H](SC)[C@H](O)[C@@H](O)[C@H]2O)[C@@H](C)O)N(C)C1 [Lincomycin hydrochloride] | 93.1 | 103 | 103 | 103 | 99 | 98.3 | 100 | 97 |
| CN[C@H](CC(C)C)C(=O)N[C@H]1C(=O)N[C@@H](CC(N)=O)C(=O)N[C@H]2C(=O)N[C@H]3C(=O)N[C@H](C(=O)N[C@H](C(=O)O)c4cc(O)cc(O)c4-c4cc3ccc4O)[C@H](O)c3ccc(c(Cl)c3)Oc3cc2cc(c3O[C@@H]2O[C@H](CO)[C@@H](O)[C@H](O)[C@H]2O[C@H]2C[C@](C)(N)[C@H](O)[C@H](C)O2)Oc2ccc(cc2Cl)[C@H]1O [Vancomycin HCl] | 105 | 92.7 | 105 | 114 | 106 | 99.4 | 106 | 113 |
| NS(=O)(=O)c1cc2c(cc1C(F)(F)F)NC(Cc1ccccc1)NS2(=O)=O (stereo not drawn) [Bendroflumethiazide] | 93.6 | 98.4 | 101 | 106 | 104 | 100 | 105 | 110 |
| Cc1ccc(S(=O)(=O)NC(=O)NN2CC3CCCC3C2)cc1 (stereo not drawn) [Gliclazide] | 104 | 110 | 111 | 104 | 112 | 113 | 118 | 112 |
| Cc1ccccc1C(=O)Nc1ccc(C(=O)N2CCCC(O)c3cc(Cl)ccc32)c(C)c1 (stereo not drawn) [Tolvaptan] | 97.3 | 104 | 104 | 110 | 96.7 | 104 | 106 | 108 |
| C[C@@H](O[C@H]1OCCN(Cc2nn(P(=O)(O)O)c(=O)[nH]2)[C@H]1c1ccc(F)cc1)c1cc(C(F)(F)F)cc(C(F)(F)F)c1 [Fosaprepitant dimeglumine] | 104 | 105 | 119 | 108 | 113 | 129 | 130 | 105 |
| C#C[C@]1(O)CC[C@H]2[C@@H]3CCC4=CC(=O)CC[C@@H]4[C@H]3CC[C@@]21C [norethindrone] | 97.6 | 100 | 97 | 105 | 102 | 108 | 100 | 113 |
| CN1CCCC(n2nc(Cc3ccc(Cl)cc3)c3ccccc3c2=O)CC1 (stereo not drawn) [Azelastine hydrochloride] | 96.2 | 98.2 | 101 | 85.4 | 97.9 | 102 | 96.4 | 84.2 |
| COc1ccc(C2C(=O)c3ccccc3C2=O)cc1 [Anisindione] | 99.6 | 102 | 105 | 118 | 102 | 78.2 | 114 | 120 |
| OC[C@@H](O)[C@@H](O)[C@H](O)[C@@H](O)CO [Sorbitol] | 93 | 101 | 98 | 101 | 100 | 106 | 97.9 | 97.5 |
| CN1CC2c3ccccc3Oc3ccc(Cl)cc3C2C1 (stereo not drawn) [Asenapine] | 105 | 104 | 108 | 106 | 111 | 101 | 103 | 111 |
| NC(=O)c1cccnc1 [Nicotinamide] | 95.4 | 97.2 | 98.5 | 104 | 96.7 | 103 | 95.5 | 102 |
| Oc1ncnc2[nH]ncc12 [Allopurinol] | 114 | 108 | 106 | 109 | 105 | 103 | 106 | 110 |

| SMILES | relative cell viability [1] | relative cell viability [2] | relative cell viability [3] | relative cell viability [4] | relative cell viability [5] | relative cell viability [6] | relative cell viability [7] | relative cell viability [8] |
| --- | --- | --- | --- | --- | --- | --- | --- | --- |
| CNCC(O)c1ccc(O)c(O)c1 (racemic) [DL-Adrenaline] | 100 | 97.8 | 67.7 | 15.5 | 107 | 93.8 | 63.6 | 11.8 |
| CCC[C@H](N[C@@H](C)C(=O)N1[C@H](C(=O)O)C[C@@H]2CCCC[C@@H]21)C(=O)OCC [Perindopril Erbumine] | 110 | 81 | 107 | 115 | 109 | 111 | 111 | 114 |
| CNNCc1ccc(C(=O)NC(C)C)cc1 [Procarbazine HCl] | 109 | 101 | 96.6 | 108 | 97.6 | 101 | 97.9 | 113 |
| CC1=NN(c2ccccc2)C(=O)C1 [Edaravone] | 101 | 97.7 | 95.2 | 108 | 95.7 | 95.9 | 98.9 | 103 |
| CCCCOc1ccc(CC(=O)NO)cc1 [Bufexamac] | 109 | 100 | 111 | 117 | 105 | 107 | 107 | 110 |
| CC(=O)OCC(=O)[C@H]1CC[C@H]2[C@@H]3CCC4=CC(=O)CC[C@]4(C)[C@H]3CC[C@]12C [Deoxycorticosterone acetate] | 103 | 99.4 | 101 | 108 | 95.4 | 103 | 102 | 107 |
| c1cnc2cc3c(cc2n1)[C@@H]1CNC[C@H]3C1 [Varenicline tartrate] | 106 | 105 | 110 | 106 | 106 | 102 | 112 | 97.8 |
| O=C(Nc1ccccc1)OCC(CN1CCCCC1)OC(=O)Nc1ccccc1 (stereo not drawn) [Diperodon HCl] | 103 | 101 | 104 | 98.6 | 87.5 | 107 | 103 | 109 |
| CC(C)c1c(C(=O)Nc2ccccc2)c(-c2ccccc2)c(-c2ccc(F)cc2)n1CC[C@@H](O)C[C@@H](O)CC(=O)O [Atorvastatin calcium] | 107 | 95.8 | 102 | 41.7 | 96.4 | 98.8 | 81.6 | 19.9 |
| Cc1c(OCC(F)(F)F)ccnc1C[S@@+]([O-])c1nc2ccccc2[nH]1 [Dexlansoprazole] | 105 | 101 | 107 | 105 | 101 | 97.7 | 104 | 91.9 |
| NC[C@H](O)c1ccc(O)c(O)c1 [Noradrenaline bitartrate monohydrate] | 105 | 104 | 104 | 111 | 98.9 | 99.7 | 113 | 109 |
| CCCCNc1cc(C(=O)O)cc(S(N)(=O)=O)c1Oc1ccccc1 [Bumetanide] | 102 | 108 | 110 | 113 | 105 | 96.8 | 112 | 118 |
| CC(=O)OCC(=O)[C@@]1(O)CC[C@H]2[C@@H]3CCC4=CC(=O)CC[C@]4(C)[C@H]3C(=O)C[C@@]21C [Cortisone acetate] | 99.7 | 98.2 | 98.1 | 108 | 94.7 | 94.2 | 93.2 | 103 |
| CC(C)(C)CC(C)(C)c1ccc(OCCOCC[N+](C)(C)Cc2ccccc2)cc1 [Benzethonium chloride] | 102 | 94.7 | 75.7 | 17.6 | 97.9 | 93.1 | 66.7 | 18 |
| C[C@]12CCC(=O)C=C1[C@@H]1C[C@@H]1[C@H]1[C@@H]3[C@@H]4C[C@@H]4[C@@]4(CCC(=O)O4)[C@@]3(C)CC[C@@H]12 [Drospirenone] | 104 | 104 | 109 | 105 | 103 | 112 | 100 | 104 |
| Cc1ccc(C(=O)Nc2ccc(CN3CCN(C)CC3)c(C(F)(F)F)c2)cc1C#Cc1cnc2cccnn12 [Ponatinib] | 105 | 108 | 113 | 107 | 103 | 103 | 105 | 106 |
| O=C1CCc2ccc(OCCCCN3CCN(c4cccc(Cl)c4Cl)CC3)cc2N1 [Aripiprazole] | 98.7 | 104 | 97 | 97.8 | 99 | 99.7 | 98.7 | 99.9 |
| CN(CCOc1ccc(CC2SC(=O)NC2=O)cc1)c1ccccn1 (stereo not drawn) [Rosiglitazone] | 104 | 104 | 98.3 | 104 | 99.2 | 105 | 98.4 | 104 |
| O=C1CCc2cc(OCCCCc3nnnn3C3CCCCC3)ccc2N1 [Cilostazol] | 107 | 107 | 111 | 107 | 105 | 108 | 106 | 109 |
| CC1COc2c(N3CCN(C)CC3)c(F)cc3c(=O)c(C(=O)O)cn1c23 (stereo not drawn) [Ofloxacin] | 99.3 | 99.8 | 97.8 | 108 | 98.5 | 97.3 | 62.4 | 115 |
